Source: PubChem
Chronic BCR inh = qHTS Assay to Find Inhibitors of Chronic Active B-Cell Receptor Signaling; ABC-DLBCL IkBa-CBG/CBR reporter, luminescence ratio, 4 h; Potency, µM (series often up to 46.1 µM), for the others: at the top dose activity change, negative = inhibition, hits mostly inhibitors; hit rate 0.05% among 340,000; active = well fitted inhibition curve with a large enough effect in the signal ratio, with a control signal flat, not every such curve was filed as active; inconclusive = small, poorly fitted or top-dose-only effect, or effect the other way, or a change in a side signal; the % refers to the signal ratio;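 note: potency is the fitted concentration of half-maximal effect; plate controls were basal doxycycline-induced cells for no effect and cells given 10 µM MG132 for full effect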
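TMD8 ABC-DLBCL cells carrying doxycycline-inducible green luciferase fused to IkappaBalpha plus unfused red luciferase were exposed to compounds (up to 46 uM) for 4 hrs at 37C. Activity came from the overlap-corrected green/red luminescence ratio.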
DT40 TDP1 no CPT = qHTS for Inhibitors of human tyrosyl-DNA phosphodiesterase 1 (TDP1): qHTS in cells in absence of CPT. DT40 Tdp1-/- hTDP1 cells, no CPT, ATP luminescence, 48 h. Potency, µM (series often up to 46.2 µM), without a hit: top-dose activity change, negative = growth inhibition, usual class: inhibitors. hit rate 15% among 420,000. AID 686978, 2013; note: potency is the fitted concentration of half-maximal effect; % is set by controls: 0 for no effect and ±100 for the full control effect; nearly all actives have a fitted effect of over 55% in size
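Chicken DT40 Tdp1-/- cells stably complemented with human TDP1 were seeded at 400 cells/well with DMSO in place of 20 nM camptothecin. After compound pinning, cells grew at least 48 hr at 37 °C; viability read by CellTiter-Glo luminescence.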
SW480 rereplic = A quantitative high throughput screen for small molecules that induce DNA re-replication in SW480 colon adenocarcinoma cells; SW480 DNA re-replication, Hoechst DNA content imaging, 48 h; Potency, µM (doses to about 46.1 µM), inactives show at the top dose re-replication activation, most hits filed as activators; hit rate 1.8% among 340,000; AID 624297, 2012; note: potency is the fitted concentration of half-maximal effect; % of control where 0% means no effect; nearly all actives have a fitted effect of over 55% in size
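Readout is total intensity of Hoechst-stained nuclei, excited at 405 nm and collected at 500-530 nm. Compound treatment lasted 48 hr at 37 C in 5% CO2 before staining.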
MCF10A rerep = A quantitative high throughput screen for small molecules that induce DNA re-replication in MCF 10a normal breast cells. hit rate 2.9% among 350,000. AID 624296, 2012. MCF 10A DNA re-replication, Hoechst nuclear intensity, 48 h. Potency, µM (highest dose often 46.1 µM), inactives show at the highest dose activity, positive = re-replication, hits mostly activators; note: potency is the fitted concentration of half-maximal effect; % of control where 0% means no effect; nearly all actives have a fitted effect of over 50% in size
IL1B secr inh = qHTS for Inhibitors of Inflammasome Signaling: IL-1-beta AlphaLISA Primary Screen; activity change, % at 57.5 µM; THP-1 LPS/ATP IL-1B secretion, AlphaLISA, 16 h; hits give low values; hit rate 4.7% among 360,000; in the data active = activity change below about -50%; inconclusive = mostly about -30% to -49%; note: % is set by controls: 0 for no effect and ±100 for the full control effect
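THP-1 cells pretreated 1 hr with compounds (up to 57.5 uM final), then stimulated with LPS (250 ng/mL final) plus ATP (1.25 mM final); secreted IL-1B measured by AlphaLISA after 16 hr, decreased signal indicating inhibition.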
TDP1 cell CPT = qHTS for Inhibitors of human tyrosyl-DNA phosphodiesterase 1 (TDP1): qHTS in cells in presence of CPT | Potency, µM (doses to about 46.2 µM), for inactives: at the top dose activity change, negative = growth inhibition, actives largely listed as inhibitors | chicken DT40 Tdp1-/-;hTDP1 cells + 20 nM CPT, ATP luminescence, 48 h | hit rate 12% among 420,000; note: potency is the fitted concentration of half-maximal effect; % is set by controls: 0 for no effect and ±100 for the full control effect; nearly all actives have a fitted effect of over 55% in size
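Chicken DT40 Tdp1-/- cells complemented with human TDP1, 400 cells/well, exposed to compounds plus 20 nM camptothecin for at least 48 h at 37 C; viability read as ATP content by CellTiter-Glo luminescence.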
Starred values were filed as active, the others as inactive; ? = inconclusive; nt = no result given. Most compounds without a hit are left out; they make up all but 19% or so of the library. Unless noted, calls come from the whole dose curve; as a rule, active = well fitted curve in the direction sought with a large enough effect; inconclusive = small, poorly fitted or top-dose-only effect, or another doubt; inactive = no such curve, though single readings can be large; an effect the other way counts as inactive or inconclusive.

SMILES	Chronic BCR inh	DT40 TDP1 no CPT	SW480 rereplic	MCF10A rerep	IL1B secr inh	TDP1 cell CPT
Cc1cc(OCCOCCNC(C)C)cc(C)c1Cl	?	18µM*	0%	0%	-28	18µM*
Cc1cc(N2CCN(c3ccccc3)CC2)n2ncnc2n1	?	?	-5%	6%	1	-22%
CSCCC1NC2(C(=O)Nc3c(Cl)cccc32)[C@@H]2C(=O)N(C3CCCC3)C(=O)[C@H]12 (some centres undefined)	-1%	?	-4%	4%	2	-16%
CCCCOc1ccc(C2C(=O)N(C3CCCCC3)CC(=O)N2C2CCCCC2)cc1 (centres undefined)	0%	-15%	nt	nt	nt	-8%
CCOc1ccccc1NC(=O)CSc1nc2c(oc3ccccc32)c(=O)n1-c1ccc(F)cc1	nt	6.5µM*	nt	nt	nt	8.2µM*
CCCCn1c(N)c(N(CCOC)C(=O)COC(=O)CCOc2ccccc2C)c(=O)[nH]c1=O	-1%	-11%	-1%	-1%	7	-1%
Cc1[nH]c(=O)c(C#N)cc1-c1ccc2nccn2c1	nt	-2%	-2%	-2%	nt	-8%
CCC(C)N(C(=O)COC(=O)c1ccc(=O)n(Cc2ccccc2)n1)C1CCS(=O)(=O)C1 (centres undefined)	0%	1%	1%	1%	7	0%
CC1C(c2ccccc2)=Nn2c(=O)n(-c3ccccc3)c(=O)n21 (centres undefined)	nt	23µM*	nt	nt	41	?
O=c1c(O[C@@H]2O[C@H](CO)[C@@H](O)[C@H](O)[C@H]2O)c(-c2ccc(O)c(O)c2)oc2cc(O)cc(O)c12	14%	nt	nt	nt	nt	nt
Cc1nn(CC(=O)NCCc2ccccc2)c(=O)c2ccccc12	-1%	-3%	11%	1%	2	-3%
COc1cc(C2c3cc4c(cc3OC(N3CCCC3)C2C)OCO4)cc(OC)c1O (centres undefined)	nt	16µM*	?	?	25	?
Cc1nc(N)c(CC(Br)CBr)c(Cl)n1 (centres undefined)	7%	7.3µM*	-16%	-5%	0	8.2µM*
CC(C)N1CCC1(C)C(=O)Nc1nc2ccccc2[nH]1 (centres undefined)	nt	7%	nt	nt	11	2%
C[C@H](CO)N1C[C@H](C)[C@@H](CN(C)S(=O)(=O)c2cn(C)cn2)Oc2c(NC(=O)Nc3ccc4c(c3)OCO4)cccc2C1=O	?	-23%	2%	-3%	-9	-30%
COc1ccc(CNC(=O)C2CC(c3ccc(OC)cc3)=NO2)cc1 (centres undefined)	-1%	-15%	4%	6.5µM*	9	?
Fc1ccc(CNc2ncnc3onc(-c4ccc(F)cc4)c23)cc1	nt	23µM*	nt	nt	nt	18µM*
CCn1c(NCCO)nc2c(c1=O)C(C)(CC)Cc1ccccc1-2 (centres undefined)	-8%	16µM*	-4%	-1%	4	?
Cc1ccc(NC(=O)C2CCCN2C(=O)OCc2ccccc2)cc1F (centres undefined)	-1%	?	2%	5%	1	?
COCCCNC(=O)c1c(N)n(/N=C/c2cccs2)c2nc3ccccc3nc12	?	?	7.3µM*	?	1	18µM*
CCOC(=O)c1nc(Nc2ccc(Nc3ccccc3)cc2)c2ccccc2n1	?	7.3µM*	-4%	?	-65*	13µM*
O=C(Nc1nnc(-c2ccc(Cl)cc2)o1)c1cccc(N2C(=O)CCC2=O)c1	?	-15%	-6%	3%	13	-19%
O=C(NCc1cccnc1)/C(=C/c1ccc(Cl)cc1)NC(=O)c1ccccc1	1%	-24%	-4%	4%	-4	23µM*
O=C(CSc1nc(=O)n2ccccc2n1)N1CCN(c2ccccc2)CC1	1%	?	?	16%	-12	5%
Cc1ccc(-c2nc(CS(=O)(=O)CC(=O)N3CCc4ccccc4C3)c(C)o2)cc1	0%	21µM*	15%	7%	-17	18µM*
SMILES	Chronic BCR inh	DT40 TDP1 no CPT	SW480 rereplic	MCF10A rerep	IL1B secr inh	TDP1 cell CPT
Cc1ccc(-n2[nH]c(C)c(/C=N/c3ccccn3)c2=O)cc1	?	?	-2%	-8%	36	?
Cn1c(=O)c2c(-c3ccccc3)n3c(c2n(C)c1=O)C(c1cccc([N+](=O)[O-])c1)Nc1ccccc1-3 (centres undefined)	nt	?	nt	nt	nt	13µM*
CCOc1ccc(-c2c(C)nn3c(C)c(C(=O)NCCc4ccccc4)cnc23)cc1OCC	nt	5.2µM*	nt	nt	nt	?
Cc1cccc(NC(=O)[C@H](Cc2c[nH]c3ccccc23)NC(=O)[C@@H]2Cc3ccccc3CN2)c1	?	?	21µM*	16µM*	-1	?
O=C(Nc1nc2ccccc2n1CCOc1ccc(Cl)cc1)c1ccco1	-4%	18µM*	?	6%	75	26µM*
COc1ccccc1-c1noc(-c2ccccc2C(=O)Nc2ccccc2)n1	-1%	-25%	-8%	2%	5	-22%
CN(C)/N=C/C=C1\CCC/C(=C/c2cccs2)C1=O	8%	?	?	23µM*	?	?
Cc1cnc(-n2ncc(C(=O)N[C@H]3CCCCNC3=O)c2C2CC2)nc1-c1cccs1	nt	-18%	nt	nt	nt	-22%
O=C(Nc1cc(S(=O)(=O)N2CCOCC2)ccc1N1CCCC1)c1ccc2c(c1)S(=O)(=O)c1ccccc1C2=O	-5%	?	-4%	2%	?	13µM*
Cc1c(C(=O)NCC2COc3ccccc3O2)oc2ccc(S(=O)(=O)N(C)C3CCCCC3)cc12 (centres undefined)	?	15µM*	7%	10%	-9	?
CCOC(=O)c1c(C)c(-c2ccccc2)n(CC(=O)Nc2ccc(OCC)cc2)c1C	nt	-29%	nt	nt	nt	-3%
COc1ccccc1NC(=S)NCCc1c[nH]c2ccccc12	?	18µM*	?	28%	0	15µM*
O=C(CN1CCN(S(=O)(=O)c2ccc(Cl)cc2)CC1)NC(=O)NC1CCCCC1	15%	?	1%	5%	-17	-25%
CCOC(=O)C(C)N1C(=O)S/C(=C\c2ccc(-c3ccccc3C(=O)O)o2)C1=O (centres undefined)	0%	-2%	?	-8%	3	2%
CN1CCN(C(=O)c2ccc(Cl)cc2)CC1	2%	-10%	-3%	0%	7	-1%
Cc1ccc(/C=N/N(C)S(=O)(=O)c2ccc(C)cc2)cc1	?	21µM*	-4%	23%	-4	23µM*
Cc1ccc2nc3c(nc2c1C)CCCC3	1%	-18%	-2%	-6%	10	1%
Cc1ccc(S(=O)(=O)NC23CC4CC(CC(C4)C2)C3)cc1	0%	21µM*	-9%	2%	55	?
